# LRH-1 inv ag = NR5A2 inverse agonism in reporter assay; O00482; HEK293T StAR-luciferase reporter, LRH-1 transfected, 24 h; inhibition, % at 3.6 µM; hit rate 0.13% among 360,000;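 active = inhibition above the mean inhibition of all tested compounds plus 3 SD, cut at about 73% in these data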;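 note: 0% = DMSO wells and 100% = reporter-only cells lacking LRH-1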
# SRC2 inh = inhibits human steroid receptor coactivator 2 | hit rate 0.17% among 370,000 | Q15596 | inhibition, % at 9 µM | HEK293 GAL4-SRC2 luciferase reporter, luminescence | AID 651957;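 active = inhibition above the mean inhibition of all tested compounds plus 3 SD, set per campaign, cut at about 52% in these data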;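 note: 0% = DMSO treated cells and 100% = cells given Gossypol at 36 µM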
# Target sequence (Q15596 whole entry, looked up, the tested form may be a part): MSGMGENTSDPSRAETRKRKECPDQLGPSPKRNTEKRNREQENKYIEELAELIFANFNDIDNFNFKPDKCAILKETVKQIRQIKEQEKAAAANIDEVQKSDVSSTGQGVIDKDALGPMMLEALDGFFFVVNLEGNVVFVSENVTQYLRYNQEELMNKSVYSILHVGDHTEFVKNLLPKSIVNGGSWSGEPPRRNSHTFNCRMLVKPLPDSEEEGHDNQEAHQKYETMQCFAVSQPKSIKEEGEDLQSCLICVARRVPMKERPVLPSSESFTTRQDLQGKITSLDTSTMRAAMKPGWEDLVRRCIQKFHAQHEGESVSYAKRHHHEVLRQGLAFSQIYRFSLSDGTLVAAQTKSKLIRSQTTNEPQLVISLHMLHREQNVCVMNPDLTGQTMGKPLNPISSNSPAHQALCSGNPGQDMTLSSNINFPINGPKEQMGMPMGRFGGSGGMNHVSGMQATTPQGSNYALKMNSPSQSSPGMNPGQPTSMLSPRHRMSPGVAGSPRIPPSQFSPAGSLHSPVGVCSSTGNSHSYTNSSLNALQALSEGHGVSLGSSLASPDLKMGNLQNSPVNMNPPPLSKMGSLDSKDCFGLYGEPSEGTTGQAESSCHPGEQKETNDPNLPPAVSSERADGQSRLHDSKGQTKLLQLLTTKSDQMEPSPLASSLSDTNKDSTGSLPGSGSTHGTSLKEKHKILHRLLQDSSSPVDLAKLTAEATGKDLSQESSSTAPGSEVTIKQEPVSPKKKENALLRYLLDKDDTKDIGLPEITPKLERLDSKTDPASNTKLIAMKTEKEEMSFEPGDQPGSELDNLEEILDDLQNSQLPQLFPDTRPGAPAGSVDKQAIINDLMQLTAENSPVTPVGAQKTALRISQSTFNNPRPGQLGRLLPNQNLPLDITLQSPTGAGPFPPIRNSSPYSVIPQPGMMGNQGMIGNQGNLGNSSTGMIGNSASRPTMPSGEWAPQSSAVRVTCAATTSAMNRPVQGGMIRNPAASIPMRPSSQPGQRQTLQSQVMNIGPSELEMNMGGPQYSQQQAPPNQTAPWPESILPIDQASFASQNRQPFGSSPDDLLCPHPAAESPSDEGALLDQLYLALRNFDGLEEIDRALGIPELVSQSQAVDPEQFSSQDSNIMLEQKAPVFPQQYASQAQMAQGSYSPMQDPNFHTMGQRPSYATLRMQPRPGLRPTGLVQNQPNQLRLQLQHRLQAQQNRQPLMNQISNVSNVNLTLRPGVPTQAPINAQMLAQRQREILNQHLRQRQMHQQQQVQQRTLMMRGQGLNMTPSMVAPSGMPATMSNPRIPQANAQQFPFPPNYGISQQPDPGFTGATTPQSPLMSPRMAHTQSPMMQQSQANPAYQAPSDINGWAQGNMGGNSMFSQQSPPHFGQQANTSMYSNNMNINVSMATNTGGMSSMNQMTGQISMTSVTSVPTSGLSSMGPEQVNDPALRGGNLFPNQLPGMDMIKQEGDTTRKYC
# NCOA3 inh = inhibitors of human steroid receptor coactivator 3 (SRC3); inhibition, % at 3.6 µM; HEK293 GAL4-SRC3 luciferase reporter, luminescence; Q9Y6Q9; hit rate 0.17% among 360,000; AID 588352;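 active = inhibition above a per-campaign cutoff, the mean of all compounds plus 3 SD, cut at about 60% in these data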;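 note: 0% = DMSO-treated cells and 100% = gossypol-treated cells at 36 µM; higher means less SRC3-driven luciferase light from the GAL4 reporter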
# COUP-TFII inh = NR2F2 (human) inhibition, primary screen. HEK293T NGFI-A luciferase reporter, luminescence. AID 686940. hit rate 0.7% among 370,000. P24468. inhibition, % at 8.6 µM;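 active = inhibition above a per-plate cutoff, mean inhibition of test wells between control levels plus 3 SD, cut at about 38% in these data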;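 note: cells cotransfected with COUP-TFII expression vector driving the NGFI-A reporter; 0% = median of COUP-TF2 test wells and 100% = reporter-only cells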
# Gli-Sufu block = Gli-Sufu pathway antagonism; inhibition, % at 5 µM; Sufu-KO-LIGHT fibroblasts, Gli luciferase reporter luminescence; hit rate 0.74% among 340,000; AID 588413;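 active = inhibition above about 55%, limit read from the data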;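 note: 0% = DMSO-treated cells and 100% = wells with medium but no cells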
# NCOA1 inh = inhibits human SRC1 coactivator; inhibition, % at 3.6 µM; AID 588354; hit rate 0.12% among 360,000; HEK293 GAL4-SRC1 luciferase reporter, luminescence;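 active = inhibition above the campaign mean plus 3 SD, with each screening campaign given its own cutoff, cut at about 60% in these data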;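 note: 0% = DMSO treated cells and 100% = gossypol at 36 µM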
# Gli antag conf = confirmation of Gli-SUFU pathway antagonists | shares compounds with Gli-Sufu block | AID 602428 | inhibition, % at 5 µM | hit rate 40% among 2,500 | Sufu-KO-LIGHT cells, Gli luciferase reporter, luminescence;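 active = mean inhibition at 5 µM reaching about 45%, limit read from the data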;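 note: plate controls were DMSO-treated cells for no effect and wells lacking cells for full effect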
# Gli cytotox = counter-screen for Gli-SUFU antagonists: cytotoxicity | shares compounds with Gli-Sufu block | Sufu-KO-LIGHT cells cytotoxicity, ATP luminescence | cytotoxicity, % at 5 µM | hit rate 32% among 2,500 | AID 651994;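 active = mean cytotoxicity at 5 µM above about 25%, limit read from the data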;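 note: cells exposed to compound overnight for roughly 16 to 18 hours; plate controls were DMSO wells with cells for no effect and medium without cells for full effect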
# Wnt3a counter = Wnt3a reporter inhibition counter-screen | Wnt-LIGHT cells, Wnt3a-driven luciferase reporter, luminescence | hit rate 20% among 2,500 | shares compounds with Gli-Sufu block | AID 651995 | inhibition, % at 6.25 µM;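 active = mean inhibition above about 25%, limit read from the data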
# * marks the source's active call; other numbers are inactive results; . = no result shown. Only some compounds are listed: those with a hit (about 1.3% of all), similar ones and a draw of the others.
SMILES,LRH-1 inv ag,SRC2 inh,NCOA3 inh,COUP-TFII inh,Gli-Sufu block,NCOA1 inh,Gli antag conf,Gli cytotox,Wnt3a counter
CC1CN(C(=O)c2cccc(S(=O)(=O)N3CCN(c4ccc(F)cc4)CC3)c2)CC(C)O1 (centres undefined),4.6,14.3,-1.9,3.1,15.5,-1.3,.,.,.
CC(C)(C)N(Cc1cn(CC2CCCCC2)nn1)S(=O)(=O)c1ccccc1Br,.,13.4,.,-14.8,.,.,.,.,.
CCCCNC(=O)OCCCN1CCC2(CCC(c3ccccc3)CC2)C1=O (centres undefined),.,3.6,.,9.4,.,.,.,.,.
CN(C)CCN1C(=O)c2oc3ccccc3c(=O)c2C1c1ccc(F)cc1 (centres undefined),-19.8,-10.6,3.4,6.6,1.2,-11.9,.,.,.
COc1ccc(-c2c[n+](CC(=O)c3cccs3)c3n2CCC3)cc1,11.2,3.6,6.0,-4.2,5.5,11.9,.,.,.
COc1cccc(NC(=O)CN(c2cccc(OC)c2)S(C)(=O)=O)c1,-8.7,-11.5,9.2,-6.8,3.9,-3.5,.,.,.
COc1ccc(/C=N/NC(=O)c2nc(-c3ccccc3)cc(-c3ccccc3)n2)cc1O,-15.3,-36.9,10.0,-22.8,55.2*,6.2,1.0,6.8,-73.0
O=C(Nc1ccccc1Cl)C1CCCN(S(=O)(=O)c2cccc3cccnc23)C1 (centres undefined),16.0,0.2,11.7,4.0,75.6*,15.5,28.7,9.2,2.5
S=C(Nc1ccc(Cl)c(Cl)c1)Nc1nnc(-c2ccncc2)s1,.,.,.,19.7,.,.,.,.,.
COc1ccc(OC)c(NC(=O)COC(=O)c2ccc(-n3cnnn3)cc2)c1,2.3,0.0,8.8,4.5,69.3*,-14.4,10.1,-3.9,-14.1
COc1cccc(CNC(=O)C2CCC(CNS(=O)(=O)c3cccc4cccnc34)CC2)c1OC (centres undefined),.,-7.9,.,-13.9,.,.,.,.,.
CCN(CC)S(=O)(=O)c1cccc(C(=O)N/N=C/c2cccc(O)c2O)c1,-3.4,33.6,28.6,-46.8,70.9*,17.1,50.8*,47.8*,36.3*
COc1ccc(C(=O)Nc2ccc(N3CCOCC3)cc2)cc1S(=O)(=O)N1CCOCC1,-9.8,-6.3,-0.3,-2.5,-1.9,-6.8,.,.,.
COC(=O)[C@]12C[C@H](CC(=O)NCCCCc3ccccc3)C(=O)N(Cc3cccc4ccccc34)C1=C[C@H](C(C)C)O[C@@H]2C1CC1,.,21.3,.,22.5,.,.,.,.,.
O=C(NC1CCCc2c1cnn2-c1cc(F)cc(F)c1)c1ccncc1 (centres undefined),-5.0,5.0,8.0,25.6,-6.7,12.5,.,.,.
CCOC(=O)N1CCN(C(=O)C[C@H]2C[C@@]3(C(=O)OC)C(=C[C@H](C4CCCC4)O[C@@H]3C)N(Cc3cccc4ccccc34)C2=O)CC1,.,-1.5,.,-0.3,.,.,.,.,.
CC1CN(S(=O)(=O)c2cccc(C(=O)NCCCn3ccnc3)c2)CC(C)O1 (centres undefined),-2.4,-4.2,7.4,5.0,-5.9,-7.7,.,.,.
CCCCCCCC(=O)N[C@H]1CC[C@@]23CCCN2C(=O)CCC[C@H]3[C@H]1C,.,.,.,-1.2,.,.,.,.,.
COc1ccc(-c2noc(CCC(=O)Nc3cccnc3)n2)cc1,-7.9,8.3,-32.7,0.8,-1.9,-16.1,.,.,.
COc1ccc2nc(NC(=O)c3ccccc3C(=O)O)sc2c1,-3.5,-37.0,-8.9,-1.7,29.2,-2.8,.,.,.
CCC(C(=O)NCCN1CCN(C)CC1)n1c(C)c2cnn(-c3ccccc3)c(=O)c2c1C (centres undefined),4.5,3.1,1.7,2.8,94.0*,5.5,9.7,23.7,-9.2
COc1cc([C@@H]2C[C@H]3CN(c4ccccc4)C(=O)[C@]34CCCN24)cc(OC)c1OC,21.1,-12.2,15.7,1.3,-1.6,23.6,.,.,.
Cc1ccc(-c2csc(NC(=O)c3c(C)noc3C)n2)cc1C,-49.4,-34.6,-28.7,-6.2,-1.0,-22.3,.,.,.
C=CS(=O)(=O)N(Cc1nnn(Cc2ccccc2)c1Br)[C@@H](CC(C)C)C(=O)OC,.,24.1,.,7.7,.,.,.,.,.
CC(NCC(O)COc1ccc(Br)cc1)c1ccccc1 (centres undefined),-5.8,-7.9,1.6,-20.8,58.4*,1.1,14.3,1.6,-36.8
SMILES,LRH-1 inv ag,SRC2 inh,NCOA3 inh,COUP-TFII inh,Gli-Sufu block,NCOA1 inh,Gli antag conf,Gli cytotox,Wnt3a counter
COc1cc(NC(=O)c2ccccn2)cc(OC)c1OC,14.0,20.3,14.8,-1.4,-17.8,-10.6,.,.,.
CC(C)(C)OC(=O)CNC(=O)c1nc[nH]c1C(=O)NCc1ccc(CNC(=O)OC(C)(C)C)cc1,12.0,-10.6,-2.1,12.8,17.4,7.3,.,.,.
COC(=O)Cc1[nH]n(-c2nc3ccccc3s2)c(=O)c1C(C)=Nc1ccc(C)cc1,-18.1,10.6,44.5,6.3,90.2*,4.8,93.6*,13.8,106.2*
NC1=NC[C@H](c2ccccc2)N1CCCCC1CCCCC1,-10.5,-27.6,-6.8,0.8,61.8*,-0.2,53.7*,34.2*,23.3
COc1ccc(C(=O)N2CC(=O)Nc3ccc(F)cc3C2c2ccccc2)cc1 (centres undefined),0.6,-14.8,-9.2,11.1,67.2*,11.0,20.1,6.1,-8.3
COc1ccccc1CN(C(=O)Cc1cccs1)C(C(=O)NC1CCCC1)c1ccncc1 (centres undefined),13.4,4.2,23.0,14.9,55.5*,6.5,25.0,26.9*,-9.2
Cc1cc(C)cc(-n2ccn(CC(=O)NCCc3ccccc3)c(=O)c2=O)c1,10.8,2.8,-10.9,11.5,54.0,9.8,14.4,16.6,-20.4
c1coc(-c2nc3c4ccccc4ccn3c2Cc2ccsc2)c1,.,-52.9,.,-52.8,.,.,.,.,.
O=C(N[C@@H]1C/C=C\C[C@@H](CC(=O)N(CCO)Cc2ccccc2)C(=O)N[C@@H](c2ccccc2)COC1=O)OCC1c2ccccc2-c2ccccc21,9.3,-15.0,5.6,-7.7,56.0*,-6.3,56.4*,17.8,-68.0
CN(C)c1cccc(/C=C2\CC3(OC(=O)c4ccc(Cl)cc4)CCCN2C3)c1 (centres undefined),.,-2.5,.,3.7,.,.,.,.,.
CCn1c(=O)n(CC)c2cc(N3CCCC3)c(NC(=O)c3ccc(C)c([N+](=O)[O-])c3)cc21,18.3,0.2,-55.1,2.8,50.8,14.8,52.9*,34.7*,7.5
COc1ccccc1N1CCN(CC(O)c2c(C)[nH]c3ccccc23)CC1 (centres undefined),4.3,2.1,0.5,-5.3,61.3*,1.8,20.1,21.4,-28.8
CCOc1ccccc1C1CC(=O)Nc2cc3c(cc21)OCO3 (centres undefined),14.8,31.1,28.5,24.4,20.6,7.3,.,.,.
CC(=O)NCCC(=O)Nc1nc(-c2cccs2)c(-c2cccs2)s1,-4.2,-22.2,5.4,1.1,50.4,-0.4,21.9,6.5,-2.5
COC(=O)Cc1[nH]n(-c2nc3ccccc3s2)c(=O)c1C(C)=Nc1ccc(Cl)cc1,-2.7,3.6,1.6,-17.4,85.9*,-20.5,92.5*,18.2,103.9*
Cc1cc(C(=O)Nc2ccccc2)c(C)o1,-8.9,-0.7,-30.6,-15.1,-3.5,-28.7,.,.,.
O=c1ccc(-c2ccc(S(=O)(=O)NCc3cccc(Br)c3)s2)n[nH]1,24.7,1.1,-4.8,9.3,.,-3.4,.,.,.

# Source: PubChem
